The full list was thinned out, with hits kept by preference.
ST2 IL33 inh – inhibitors of human ST2 (IL1RL1) binding to IL-33, primary screen, biochemical, AlphaLISA | Interleukin-1 receptor-like 1 (Homo sapiens), Q01638 | AlphaLISA ST2-Fc/biotin-IL-33 interaction, 1 h | inhibition, % for hits at 17 µM | actives 2.3% (n = 78,000); in the data active means inhibition above about 30%
Target sequence (Q01638 whole entry, looked up): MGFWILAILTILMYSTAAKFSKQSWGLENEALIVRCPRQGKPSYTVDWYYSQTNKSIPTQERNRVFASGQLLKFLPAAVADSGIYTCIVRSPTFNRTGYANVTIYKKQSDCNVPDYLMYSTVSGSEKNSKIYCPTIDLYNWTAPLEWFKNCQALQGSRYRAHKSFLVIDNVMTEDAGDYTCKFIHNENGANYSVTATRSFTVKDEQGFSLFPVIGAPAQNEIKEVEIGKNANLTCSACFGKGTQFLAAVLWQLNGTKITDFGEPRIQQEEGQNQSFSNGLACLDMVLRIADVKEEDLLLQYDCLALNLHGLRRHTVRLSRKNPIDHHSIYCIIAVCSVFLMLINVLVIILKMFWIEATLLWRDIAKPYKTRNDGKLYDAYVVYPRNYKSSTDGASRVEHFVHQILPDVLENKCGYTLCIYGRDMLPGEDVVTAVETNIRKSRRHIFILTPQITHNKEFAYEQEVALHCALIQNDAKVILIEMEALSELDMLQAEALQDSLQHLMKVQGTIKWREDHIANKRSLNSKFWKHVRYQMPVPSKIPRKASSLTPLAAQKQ
* marks the source's active call; other numbers are inactive results.

Oc1oc(-c2ccccc2)nc1C=Nc1cccc(Cl)c1 was read as ST2 IL33 inh inactive.
For COCc1ccc(CNC2CCCN(c3ncccn3)C2)o1 (centres undefined) the results were ST2 IL33 inh inactive.
`COc1ccc(CNC(=O)c2cc3cc4ccc(OC)cc4nc3s2)c(OC)c1` gave ST2 IL33 inh inactive.
Screening O=C(CCN1C(=O)c2ccccc2C1=O)Nc1ccccc1O returned ST2 IL33 inh inactive.
For CC(=O)Nc1ncc(C(=O)N2Cc3cnc(CC(C)C)nc3C2)s1 the results were ST2 IL33 inh inactive.
`Nc1c(Cl)cc(Cl)cc1[N+](=O)[O-]` gave ST2 IL33 inh 37%*.
Screening NC(=O)c1ccc(NC(=O)CC2CCCCC2)cc1 returned ST2 IL33 inh inactive.
Screening Cc1c(Cl)cccc1Nc1nnc(Cc2ccccc2)c(=O)[nH]1 returned ST2 IL33 inh inactive.
Screening CCN(CC)/C(=C\C(=O)c1ccc([N+](=O)[O-])cc1)c1ccccc1 returned ST2 IL33 inh 31%*.
For CC(=O)N1c2c(cc(Br)cc2S(=O)(=O)NCc2ccccn2)CC1C (centres undefined) the results were ST2 IL33 inh inactive.
For O=c1oc(-c2ccccc2[N+](=O)[O-])nc2ccc(I)cc12 the results were ST2 IL33 inh inactive.
For COc1ccccc1CNC(=O)c1nn(-c2ccc(Cl)cc2)c(=O)c2ccccc12 the results were ST2 IL33 inh inactive.
COCCOCC(=O)N1CCc2c([nH]c3ccccc23)C1C(C)C (centres undefined) was read as ST2 IL33 inh inactive.
For CCCCNC(=O)c1cc(=O)[nH]c2ccc(S(=O)(=O)N3CCCCC3CC)cc12 (centres undefined) the results were ST2 IL33 inh inactive.
Screening Cc1ccc(C2Nc3c(ccc(C(=O)O)c3C)C3C=CCC32)cc1 (centres undefined) returned ST2 IL33 inh inactive.
Screening CCCS(=O)(=O)N1CCCC(C(=O)NCc2ccccn2)C1 (centres undefined) returned ST2 IL33 inh inactive.
For CC(C)CN1C(=O)NC(Cc2cccc(F)c2)(C2CCN(C(=O)c3cc(C4CC4)[nH]n3)CC2)C1=O (centres undefined) the results were ST2 IL33 inh inactive.
`COc1ccc(N=Cc2c(O)n(-c3ccccc3C)c(=O)c3ccccc23)c(OC)c1` gave ST2 IL33 inh 43%*.
O=[N+]([O-])c1cc2c(cc1CN1CCN(c3cccc(Cl)c3)CC1)OCO2 was read as ST2 IL33 inh 36%*.
`Cc1nc(CN2CCN(Cc3nc(-c4cccc(Cl)c4)no3)CC2)cs1` gave ST2 IL33 inh inactive.
For c1ccc2c(-c3cc(NC4CCNCC4)nc4[nH]ccc34)n[nH]c2c1 the results were ST2 IL33 inh 46%*.
For O=C(NC1CCCCC1)C(c1ccccc1)c1ccccc1 the results were ST2 IL33 inh inactive.
`COc1ccc(-c2cc(C(F)(F)F)nc(N3CCCC3)n2)cc1OC` gave ST2 IL33 inh inactive.
For Cc1ccc([C@@H]2Nc3c(F)cccc3[C@@H]3C=CC[C@@H]32)cc1 the results were ST2 IL33 inh inactive.
For COc1ccccc1C(CC(=O)O)c1ccco1 (centres undefined) the results were ST2 IL33 inh inactive.
O=C(CNS(=O)(=O)c1cccs1)NC1CCCCC1 was read as ST2 IL33 inh inactive.
For Cc1cc(Br)cc2c1N(C)C(=O)/C2=C1\SC(=Nc2ccc(F)cc2)NC1=O the results were ST2 IL33 inh 33%*.
Screening O=S(=O)(N=C(Nc1cccc(O)c1)c1ccccc1)c1ccc(Cl)cc1 returned ST2 IL33 inh inactive.
`CN1C[C@@H](NC(=O)c2ccc3c(c2)OCO3)C[C@H]1c1nc(-c2cccnc2)no1` gave ST2 IL33 inh inactive.
Screening CCNC(=O)N[C@H]1[C@H](O)[C@@H](N2CCCC2)[C@@H]2OC[C@H]1O2 returned ST2 IL33 inh inactive.
For COCCCNC(=O)c1c[nH]c2ccc(S(=O)(=O)Nc3cccc(Cl)c3C)cc2c1=O the results were ST2 IL33 inh inactive.
For Cc1cc(NC(=O)Nc2c(C)nc3nc[nH]n3c2=O)ccc1Br the results were ST2 IL33 inh inactive.
Screening COc1ccc(N=Cc2c(C)c(Cl)c(C)c([N+](=O)[O-])c2O)cc1OC returned ST2 IL33 inh inactive.
Screening COc1ccccc1-c1nc2ccc(Br)cc2c(=O)o1 returned ST2 IL33 inh inactive.
For CCN(CC)c1ccc(C(=O)Nc2nc3ccc4sc(C)nc4c3s2)cc1 the results were ST2 IL33 inh inactive.
For O=C(Nc1ccc(F)c(Cl)c1)c1cc(-c2ccc(F)cc2)on1 the results were ST2 IL33 inh inactive.
`COc1ccc(C(CC#N)C2CCOC(C)(C)C2)cc1` (centres undefined) gave ST2 IL33 inh inactive.
For COc1ccc(OCc2nc(C#N)c(N3CCC(C(N)=O)CC3)o2)cc1 the results were ST2 IL33 inh inactive.
CCn1c(C2CCCN(C(=O)c3cc(CC(C)C)nc(C)n3)C2)n[nH]c1=O (centres undefined) was read as ST2 IL33 inh inactive.
Cc1cc(Br)c2c3c(c(N)c(=O)[nH]c13)-c1ccccc1C2=O was read as ST2 IL33 inh 45%*.

Bioassay records: PubChem BioAssay, Paczesny and Yang Labs, IUPUI and University of Michigan
